# Only some compounds are listed: those with a hit (about 9.3% of all), similar ones and a draw of the others.
# HCV inhibitor: HCV inhibition | Huh7.5.1 HCVcc-Cre infection, luciferase reporter, 44 h | Potency, µM (highest dose often 41.8 µM), for the others: at the highest dose activity change, negative = inhibition, actives largely listed as inhibitors | 340,000 compounds, 3.4% hits | AID 651820; further: potency means the concentration at half of the fitted maximal effect
#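 Luciferase read-out (15 sec integration) after a 15 min room-temperature substrate step quantifies HCVcc-Cre infection. Cells, 1,000 per well, had compound added 4 h post-plating, then virus at ~0.5 moi, and were cultured 44 h.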
# Vaccinia Venus: vaccinia inhibition (Venus reporter); Vaccinia virus Venus reporter expression, fluorescence; Potency, µM (top dose mostly 36.5 µM), inactives show top-dose activity change, negative = inhibition, usual class: inhibitors; 330,000 compounds, 0.46% hits; AID 720580; calls by dose curve; tested in A549 cells; further: potency means the concentration at half of the fitted maximal effect; nearly all actives have a fitted effect of over 30% in size
# HCMV antiviral: inhibitors of human cytomegalovirus; HFF cells, HCMV-luciferase reporter, 72 h; hits give low values; activity change, negative = inhibition, % at 57.5 µM; 410,000 compounds, 4.5% hits; in the data active means activity change below about -60%; inconclusive means no clear call, values can overlap the other calls; inactive means above about -39%
#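 Steps: HFFs plated, 16 h 37C; compounds added; HCMV-luciferase added to MOI 1 PFU/cell; 72 h 37C; OneGlo reagent, 5 min room temperature; luminescence read, normalized to controls.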
# FMDV antiviral: foot and mouth disease virus antiviral activity. FMDV antiviral cell-based qHTS. Potency, µM (top dose mostly 57.9 µM), for inactives: top-dose activity change, negative = inhibition, most hits filed as inhibitors. 410,000 compounds, 1.2% hits. AID 1159524; calls by dose curve; tested in HEK293T cells; further: read-out not given here; potency means the concentration at half of the fitted maximal effect; nearly all actives have a fitted effect of over 45% in size
# Sm TGR block: inhibitors of Schistosoma mansoni thioredoxin glutathione reductase; Q962Y6; purified TGR, DTNB reduction, TNB absorbance 405 nm; Potency, µM (top dose mostly 114 µM), for inactives: top-dose activity change, negative = inhibition, hits mostly inhibitors; 360,000 compounds, 3% hits; further: potency means the concentration at half of the fitted maximal effect; nearly all actives have a fitted effect of over 60% in size
#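 TGR 20 nM + NADPH 100 uM (dispensed conc.), cpd preinc 15 min RT; start with NADPH (500 uM addition) then DTNB (15 mM addition). Kinetic TNB absorbance, 405 nm filter. Four-parameter Hill fit across titration.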
# VACV mCherry inh: inhibitors of vaccinia virus infection (mCherry reporter signal); Vaccinia virus mCherry reporter infection, fluorescence; Potency, µM (titrated, usually from 36.5 µM), for the others: at the top dose activity change, negative = inhibition, usual class: inhibitors; 310,000 compounds, 0.63% hits; calls by dose curve; tested in A549 cells; further: potency means the concentration at half of the fitted maximal effect; nearly all actives have a fitted effect of over 35% in size
# Active calls of the source: *; i = inactive; ? = inconclusive; / = not tested or not shown; [ ] = remark or other dose. Unless noted, the call rests on the fitted dose curve; in most records, active means well fitted curve in the direction sought with a large enough effect; inconclusive means small, poorly fitted or top-dose-only effect, or another doubt; inactive means no such curve, though single readings can be large; an effect the other way counts as inactive or inconclusive. On the % scale 0 is the no-effect control and ±100 the full control effect.
SMILES,HCV inhibitor,Vaccinia Venus,HCMV antiviral,FMDV antiviral,Sm TGR block,VACV mCherry inh
CC(=O)N1CCN(c2ccc(Nc3ncnc4c3oc3ccccc34)cc2)CC1,?,?,?,28.2µM*,0.0%,-13.5%[1.46 µM]
COc1ccc(NS(=O)(=O)c2ccc(-n3nnc4ccccc43)c([N+](=O)[O-])c2)cc1,4.6%,-11.4%,-62.7*,6.8%,0.0%,-2.6%
C=C(C)COc1ccc(-c2nc(N)ncc2-c2ccc(OC)c(OC)c2)c(O)c1,?,-26.8%,118.1,-22.3%,0.0%,-10.7%
Cc1ccc(C)c(N2CCN(C(=O)Cn3ncc4c(=O)oc5ccccc5c43)CC2)c1,/,-7.0%,0.4,-13.6%,8.91µM*,-5.2%
CN1CCN(c2ccc(NC(=O)c3ccc4c(c3)OCO4)cc2)CC1,-3.5%,/,137.0,29.9%,-1.3%,/
O=C1C=C(Nc2cccnc2)c2ccccc2C1=O,12.6µM*,10µM*,22.9,?,/,?
CC(=O)Nc1nc(C)c(-c2csc(Nc3cccc(C(C)=O)c3)n2)s1,10µM*,/,-32.4,-8.9%,-11.7%,/
Cc1cccc(-n2c(SCC(=O)Nc3ccccc3Cl)nc3n[nH]c(C)c3c2=N)c1,/,-25.7%,-61.6*,?,7.3%,-21.4%
COc1cc(/C=N/NC(=O)CNC(=O)/C=C/c2ccco2)cc(OC)c1OC,11.8%,-1.7%,-0.4,-10.9%,50.1µM*,-6.8%
COc1ccc(CNC(=O)CN2N=C(c3ccc(Cl)cc3)CCC2=O)cc1,/,-13.9%,-18.8,-7.2%,0.4%,-13.2%
Cc1cccc(-n2ncc3c2CCCC3NC(=O)C2(C(N)=O)CC2)c1C (stereo not drawn),1.58µM*,-15.8%,-39.9,?,7.7%,?
C[C@]12c3[nH]c4ccc(Cl)cc4c3CCN1C(=O)[C@@H](CC(=O)NCc1cccc(C(F)(F)F)c1)C[C@@H]2C(=O)N1CCCCC1,25.1µM*,?,-103.7*,?,/,?
C=CCc1cccc(/C=N/c2ncccc2O)c1O,9.2%,2.9%,-23.2,/,28.2µM*,-14.5%
Cc1cc(Nc2cccc(Cl)c2)nc2ccc(NC(=O)c3ccc(F)cc3Cl)cc12,/,-13.0%,?,?,2.3%,-4.9%
COCCCn1c(SCC(=O)NC2CCCC2)nnc1-c1ccco1,2.5%,-12.1%,29.7,-0.2%,39.8µM*,i
C=C(C)C1CC=C(C)/C(=N/NC(=O)C2CC2c2ccccc2)C1 (stereo not drawn),?,/,5.5,-13.1%,-2.8%,/
CSc1ccc(C2Nc3ccccc3-c3cc(C)nn32)cc1 (stereo not drawn),10µM*,/,-5.2,1.5%,-2.7%,/
COc1ccccc1NC(=O)CCn1cnc2onc(-c3ccc(F)cc3)c2c1=O,/,?,-0.3,?,9.4%,?
C[n+]1ccnc2cc(Cl)ccc21,/,2.24µM*,/,/,/,11.2µM*
CC(C)c1ccccc1OCC(O)CN1CCN(S(=O)(=O)c2ccc([N+](=O)[O-])cc2)CC1 (stereo not drawn),12.6µM*,?,23.1,?,-5.8%,?
C[n+]1ccnc2ccccc21,/,2.24µM*,/,/,/,7.94µM*
CCN(Cc1ccccc1)C(=O)c1ccc(NC(=O)c2ccc(OC)cc2)cc1,12.6µM*,/,?,-3.7%,-27.5%,/
COc1ccc(S(=O)(=O)N2CCOCC2)cc1C(=O)NC1CCCCCC1,-7.5%,/,8.7,-6.6%,-6.9%,/
CCOC(=O)C1(CCCc2ccccc2)CCN(C(=O)CCn2cncn2)CC1,-13.5%,-5.3%,?,-5.2%,0.0%,-3.7%
COc1ccc(N(CCCN2C(=O)c3cccc4cccc(c34)C2=O)C(=O)c2ccncc2)cc1,5.4%,-17.4%,33.5,-14.5%,-4.3%,i
SMILES,HCV inhibitor,Vaccinia Venus,HCMV antiviral,FMDV antiviral,Sm TGR block,VACV mCherry inh
CN(C)c1ccc(CNS(=O)(=O)c2ccc3[nH]c4c(c3c2)CCCCC4)cc1,/,-8.4%,-64.9*,3.0%,0.1%,-14.8%
c1ccc2c(CCNc3ncnc4nc[nH]c34)cccc2c1,11.2µM*,/,-35.3,31.6µM*,-0.1%,/
COc1ccc(CNCc2c(O)c(Cl)cc3c(C)c(C)c(=O)oc23)c(OC)c1,9.8%,-5.9%,-70.3*,-12.5%,-3.2%,-14.3%
Cc1cc(Nc2cccc(C(F)(F)F)c2)nc2ccc(NC(=O)c3cccc(Cl)c3)cc12,/,-22.3%,-103.9*,?,-0.4%,-21.5%
COc1cnc(-c2ccccn2)nc1Sc1c(Cl)cccc1Cl,?,/,-73.0*,-18.3%,-26.1%,/
COc1cc(Nc2ccc(S(N)(=O)=O)cc2)c([N+](=O)[O-])nc1[N+](=O)[O-],7.8%,/,-19.1,-3.3%,20µM*,/
CC(/C=N\NC(=O)c1cc(C)oc1C)=C\c1ccccc1,-16.8%,-8.7%,18.6,13.7%,-13.2%,i
COC(=O)C1CCN(C(c2cccs2)c2sc3nc(C)nn3c2O)CC1 (stereo not drawn),2.0%,-8.7%,-14.1,-14.0%,3.5%,-0.7%
CCOC(=O)c1ccc(NC(=O)Cn2nc(C)c3ccccc3c2=O)cc1,-20.6%,/,21.1,-5.7%,0.0%,/
CC(=O)OC(COC1C[C@@H]2CC[C@@]1(C)C2(C)C)C[N+]1(C)CCCCC1 (stereo partly drawn),29.0%,-7.1%,-18.3,-25.4%,-5.1%,-12.1%
COc1ccc(-c2nc(-c3ccncc3)no2)cc1,-6.3%,/,98.8,-1.4%,6.0%,/
CC(=O)c1ccc(NC(=O)C(C)Sc2nnc(C3CC3)n2C2CC2)cc1 (stereo not drawn),-10.2%,-10.3%,-11.7,2.3%,-1.5%,i
COc1ccc(/C(C)=N/Nc2ncc(Cl)cc2Cl)c(O)c1,?,?,3.4,9.0%,-3.3%,?
CCN(CC)CCOC(=O)C12CC3CC(CC(C3)C1)C2,-6.3%,8.8%,37.3,-22.8%,-1.4%,-5.3%
Cc1ccccc1CNC(=O)C(=O)NCC(c1ccco1)S(=O)(=O)c1ccc(F)cc1 (stereo not drawn),/,-12.3%,-18.8,-28.8%,8.91µM*,-14.1%
COc1cccc(C(=O)COc2cccc(NC(=O)c3cccc([N+](=O)[O-])c3)c2)c1,8.91µM*,?,?,28.2µM*,15.5%,/
CC(=O)c1cc2c(cc1NS(=O)(=O)c1ccccc1)OCO2,-9.6%,/,51.2,13.6%,-17.3%,/
COc1ccc(-c2cc(-c3ccccc3)c(C#N)c(SCC(=O)O)n2)cc1,6.1%,-4.2%,?,-12.5%,/,-30.1%
CN(C)/C=C1\SC(=S)N(c2ccc(Br)cc2)C1=O,1.0%,/,10.4,49.2%,-3.4%,/

# Screening results deposited in PubChem BioAssay by National Center for Advancing Translational Sciences (NCATS).
